SMARCA2 activ – SMARCA2 (BRM) function activators, primary screen, cell-based, luminescence, high throughput; AID 652017, 2013; hit rate 1% among 370,000; activation, % at 9.1 µM; MG213 cells, MMTV-luciferase reporter, dexamethasone, overnight; in the data active = activation above about 7.8%;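 note: 0% = vehicle wells and 100% = reference activator wells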
esBAF inh – Bmi1 luciferase reporter increase in mESCs, primary screen, esBAF inhibitor project, mouse ES cells, Bmi1 luciferase knock-in, single point; 24 h; 100% = twice the neutral-well signal; reporter increase, % at 12.5 µM; hit rate 2% among 350,000; AID 602393, 2012; in the data active = activation above about 40%; inconclusive = no clear call, values can overlap the other calls;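 note: 0% = median of the plate's neutral control wells and 100% = double that signal; a rise in the Bmi1 reporter signal indicates esBAF inhibition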
Wnt bcat act – Wnt/beta-catenin pathway activators, primary screen, cell-based, plate reader, single point; hit rate 1.2% among 300,000; activation, % at 9.35 µM; Wnt/beta-catenin reporter cell assay, activator; AID 743398, 2014; in the data active = activation above about 30%, passing the limit was not always enough; inconclusive = no clear call, values can overlap the other calls;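 note: 0% = neutral control wells and 100% = positive control wells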
HSF-1 act – HSF-1 activators, primary screen, NIH3T3-HGL cells, MG132 stress, luminescence, single point; AID 504408, 2011; activation, % at 9 µM; NIH3T3-HGL HSF-1 luciferase reporter, 8 h; 100% = twice DMSO control signal; hit rate 1.7% among 300,000;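 active = mean replicate activation of at least 50% with a set share of replicates each reaching 50%; inconclusive = only one of those two conditions met; inactive = mean below 50% and too few replicates reaching it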;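 note: 0% = median of the neutral control wells and 100% = twice that signal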
HSF1 inhib – HSF1 inhibitors in luciferase reporter cells, primary screen, cell-based, NIH3T3, luminescence; NIH3T3-HGL HSE-luciferase, MG132-induced, luminescence 8 h; hits give low values; activity change, negative = inhibition, % at 7.5 µM (by protocol); hit rate 0.77% among 300,000; AID 2098, 2009;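 active = more than half of replicate wells show activity change below -50%, luminescence cut by over half; inconclusive = some wells, but at most half, below -50%; inactive = no replicate well below -50%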;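 note: luciferase reports HSF-1 transcriptional activity via heat shock element; 0% = median of DMSO wells and -100% = zero luminescence signal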
MITF act – activators of MITF-driven TRPM1 promoter reporter, primary screen, cell-based, SK-MEL-5, luciferase, single point | SK-MEL-5 TRPM1-promoter luciferase, 24 h; % of positive control, neutral wells = 0 | activation, % at 12.5 µM | hit rate 0.75% among 300,000 | AID 588334, 2011;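 active = mean activation of at least 80% with every replicate also reaching 80%; inconclusive = mean reaches 80% but some replicate falls short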;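 note: 0% = neutral control wells and 100% = parthenolide positive control wells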
SMARCA2 act conf – SMARCA2 (BRM) function activators, confirmation, cell-based, luminescence, triplicate | MG213 cells, MMTV-luciferase with dexamethasone, overnight; MG213 cells expressing E1A, Rb sequestered; DMSO wells 0%, reference activator 100% | AID 652260, 2013 | shares compounds with SMARCA2 activ | hit rate 30% among 3,500 | activation, % at 9.1 µM;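 active = activation above its plate's cutoff, the mean activation of tested wells plus 3 SD, cut at about 7.9% in these data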
GAL4-VP16 Luc – GAL4-VP16 luciferase reporter activation, counter-screen for SMARCA2 (BRM) activator project, cell-based, pG5luc, luminescence, high throughput. shares compounds with SMARCA2 activ. HEK293 GAL4-VP16 pG5luc reporter; scaled: DMSO wells 0%, SAHA wells 100%. activation, % at 9.1 µM. hit rate 41% among 3,500. AID 686939, 2013;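 active = activation above the solvent-only control well mean plus 3 SD, averaged across control plates, cut at about 5.2% in these data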
The depositor's hits bear a star; ? = inconclusive; / = not tested or not shown. Sampled rows, rich in hits. Any-hit rate of the full collection: about 4.3%.

SMILES	SMARCA2 activ	esBAF inh	Wnt bcat act	HSF-1 act	HSF1 inhib	MITF act	SMARCA2 act conf	GAL4-VP16 Luc
CCn1cc(CNC(=O)NC2CCCCC2)c(C)n1	11.9*	/	4.8	6.3	9.8	32.3	3.1	3.8
CCCC(=Nc1ccc(N)cc1)C1=C(O)C(C(=O)OC)C(C)(C)CC1=O (stereo unspecified)	8.2*	18.9	/	-6.8	-4.6	-7.6	-3.5	3.3
c1ccc2c(c1)nnn2-c1ncnc2sccc12	11.6*	16.5	8.5	23.4	7.3	42.4	9.9*	5.1
CC(C)NC(=O)N(C)C[C@@H]1Oc2ccc(NC(=O)Cn3cnnn3)cc2C(=O)N([C@@H](C)CO)C[C@@H]1C	/	2.1	/	/	/	/	/	/
COc1ccc(C(=O)N/N=C(\C)Cn2cnc([N+](=O)[O-])n2)cc1	12.8*	25.9	-1.3	-13.7	3.3	1.6	0.6	0.0
C=CCc1cc(Cl)ccc1OCCNCCCOC	11.1*	/	-6.4	15.4	17.5	3.8	-1.7	0.0
Cc1cc(N/N=C\c2ccccc2)nc(-c2ccccc2O)n1	12.6*	/	13.1	5.4	14.0	6.3	-1.9	2.7
COc1ccc([C@H]2CC(=O)C=C(c3ccc4c(c3)OCCO4)C2)cc1	8.3*	13.8	5.1	/	/	17.2	2.2	1.9
COc1cc(/C=C2/SC(=S)N(CC(=O)NC(C)(C)C)C2=O)cc(OC)c1OC	8.0*	-2.9	-5.9	1.3	0.8	-19.9	-1.9	-0.8
COc1ccc(-n2c(CN3CCC(C(N)=O)CC3)nc3ccc([N+](=O)[O-])cc3c2=O)c(OC)c1	8.0*	4.3	4.9	-4.2	1.8	-6.5	0.9	1.1
O=C1C(C=NCCCN2CCCC2=O)=C(O)c2ccccc21	8.5*	27.1	/	13.9	0.0	36.2	7.1	5.7*
CCOC(=O)c1cc(-c2nnc(-c3ccc(Cl)cc3)o2)c(C)nc1C	-0.9	4.4	-2.3	6.9	7.4	7.8	/	/
COc1ccc(NC(=O)c2cc([N+](=O)[O-])ccc2NC(=O)CNCc2ccccn2)c(OC)c1	13.1*	16.9	0.7	11.4	-4.3	-16.8	4.5	1.1
Cc1cc(O)ccc1Nc1cc(-c2cccc(N(C)C)c2)ncn1	11.2*	55.4*	-0.5	/	/	/	11.2*	10.8*
CCN1[C@@H]2c3ccc(-c4ccccc4F)c(=O)n3C[C@@H]2[C@@H](CO)[C@@H]1C(=O)NC1CCCC1	/	2.4	/	/	/	/	/	/
N#C/C(=C/c1ccc(N2CCOCC2)o1)c1nc2ccccc2[nH]1	9.7*	5.6	-0.3	/	/	3.2	16.3*	16.6*
Cc1ccc(NCCC(=O)c2cccc([N+](=O)[O-])c2)c(C)c1	8.6*	?	/	-14.3	-17.7	36.7	7.4	3.4
Cc1noc(C)c1NC(=O)N[C@@H]1CC[C@@H](CC(=O)N2CCCCC2)O[C@H]1CO	/	0.2	/	/	/	/	/	/
O=C(C[C@H]1CC[C@@H]2NC[C@@H](O)COC[C@H]2O1)Nc1nccs1	/	-2.7	/	/	/	/	/	/
COc1cccc(CN2CCSCC2)c1OC	1.2	-6.5	-1.5	-9.9	-4.2	-8.9	/	/
O=C(COc1ccc(Cl)cc1)NCCN1CCCC1	-1.1	-8.1	-0.6	-0.5	1.3	6.8	/	/
COc1cc(Cl)c(CNC[C@H]2O[C@@H](n3ccc(=O)[nH]c3=O)[C@H](O)[C@@H]2O)c(Cl)c1O	10.2*	-2.2	-1.3	/	/	3.5	-0.4	0.7
C[C@@H]1COc2cc(N3CCC[C@H]3CO)ccc2S(=O)(=O)N1	8.0*	/	-2.9	/	/	/	-4.2	-0.9
CN1CCN(C(=O)C[C@@H]2CC[C@@H]3[C@H](COC[C@H](O)CN3Cc3cccc(F)c3)O2)CC1	/	0.1	/	/	/	/	/	/
C[C@H]1CCCCO[C@H](CN(C)C(=O)c2ccccc2)[C@@H](C)CN([C@@H](C)CO)C(=O)c2cc(NC(=O)Nc3ccc(F)cc3)ccc2O1	/	-4.8	/	/	/	/	/	/
SMILES	SMARCA2 activ	esBAF inh	Wnt bcat act	HSF-1 act	HSF1 inhib	MITF act	SMARCA2 act conf	GAL4-VP16 Luc
CNc1c([N+](=O)[O-])cnn1-c1ccc(Cl)cc1Cl	0.6	-5.1	-0.9	3.7	0.7	5.5	/	/
COc1ccc(Br)c(C(=O)OCc2cc(=O)oc3cc(C)ccc23)c1	-0.6	23.7	-3.6	43.8	12.4	61.8	/	/
O=S(=O)(Cc1ccccc1Cl)CC(O)COc1ccccc1Cl (stereo unspecified)	8.4*	16.5	6.8	1.2	5.3	8.2	-3.8	2.3
O=C(COC(=O)c1ccccc1NS(=O)(=O)c1cccs1)NCC12CC3CC(CC(C3)C1)C2	8.9*	/	-2.4	4.4	5.6	-4.2	-0.9	1.2
O=C(C[C@H]1CC[C@H](NC(=O)NC2CCCCC2)[C@H](CO)O1)NCc1ccc(F)cc1	/	4.8	/	/	/	/	/	/
Cc1ccc(CC2CC(=O)N(c3nc4ccccc4s3)C2=O)cc1 (stereo unspecified)	2.3	/	-1.1	34.0	11.0	4.6	/	/
CC(C)NC(=O)Nc1ccc2c(c1)C(=O)N([C@@H](C)CO)C[C@H](C)[C@@H](CN(C)C(=O)Nc1cccc3ccccc13)O2	/	-4.0	/	/	/	/	/	/
Cc1c(NC(=O)C2CCCO2)cccc1[N+](=O)[O-] (stereo unspecified)	9.5*	/	/	-12.0	-4.9	-9.3	2.2	0.3
Cc1ccc(S(=O)(=O)N(C)C[C@H]2Oc3c(NC(=O)Nc4c(C)noc4C)cccc3C(=O)N([C@@H](C)CO)C[C@H]2C)cc1	/	-5.0	/	/	/	/	/	/
COc1ccc(-c2noc(CSc3nc4ccccc4c(=O)n3-c3ccc(C)cc3)n2)cc1	12.2*	-5.8	-7.0	14.6	2.9	/	-3.6	0.4
Cc1nc(SCC(=O)N2CCc3ccccc32)n[nH]1	8.7*	/	/	14.6	0.9	11.2	8.6*	3.5
COc1cccc(C(=O)NCCC2=CCCCC2)c1	11.9*	-9.3	23.1	?	29.0	38.4	7.7	18.1*
COc1ccc(-n2c(C)c(C)c3c(NCCO)ncnc32)cc1	/	19.4	/	12.7	12.0	3.2	/	/
COC(=O)c1ccc(-c2nc(-c3ccc(Br)o3)no2)cc1	-0.6	23.1	11.5	23.3	5.4	/	/	/
CCCN(Cc1cc2cc(OC)ccc2[nH]c1=O)C(=O)c1ccncc1	0.4	-1.7	-3.0	-10.3	-0.8	-13.3	/	/
O=C(NCc1ccc(F)cc1)c1c2c(nc3ccccc13)CCC2	9.4*	/	-1.3	3.3	-0.5	15.7	3.5	1.8
CCCC#Cc1ccc2c(c1)COc1c3ccccc3nn1-2	5.2	1.2	?	-19.5	-7.5	51.4	/	/

Assay outcomes from PubChem BioAssay.
